Assay outcomes deposited in PubChem by National Center for Advancing Translational Sciences (NCATS).
CtBP-E1A blk = qHTS Assay for Inhibitors of the CtBP/E1A Interaction; CtBP / adenovirus E1A interaction (AlphaScreen); AlphaScreen GST-E1A/His-CtBP binding, 1536-well; hits give low values; 0.49% of 340,000 active; activity change, % (test concentration not listed); in the data active = activity change below about -65%; inconclusive = mostly about -30% to -63%; also: % is scaled to controls: 0 for no effect and ±100 for the full control effect
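Homogeneous bead-based format: GST-tagged E1A captured on glutathione donor beads, His-tagged CtBP on nickel acceptor beads; compounds precede bead addition by 2 h at 37 °C.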
G9a inh = qHTS Assay for Inhibitors of Histone Lysine Methyltransferase G9a | G9a H3K9 monomethylation, AlphaScreen, 2 h | Potency, µM (titrated, usually from 102 µM), for inactives: at the top dose activity, negative = inhibition, most hits filed as inhibitors | 8.8% of 350,000 active; also: potency is read from the fitted curve at half-maximal effect; % is scaled to controls: 0 for no effect and ±100 for the full control effect; nearly all actives have a fitted effect of over 75% in size
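Quantitative HTS format: methyltransferase activity on a biotin-tagged H3K9 peptide is measured by AlphaScreen, using a rabbit anti-monomethyl-H3K9 antibody with streptavidin donor and anti-IgG acceptor beads. Final levels are 20 nM enzyme, 500 nM peptide, 20 uM SAM; 2 h RT.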
BAZ2B inh = qHTS Assay for Inhibitors of BAZ2B | Bromodomain adjacent to zinc finger domain protein 2B (Homo sapiens), Q9UIF8 | AID 504333, 2011 | AlphaScreen BAZ2B-H3K14Ac peptide displacement | 4.4% of 360,000 active | Potency, µM (series often up to 114 µM), for the others: top-dose activity change, negative = inhibition, most hits filed as inhibitors; also: potency is read from the fitted curve at half-maximal effect; % is scaled to controls: 0 for no effect and ±100 for the full control effect; nearly all actives have a fitted effect of over 60% in size
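BAZ2B (50 nM) with biotin-H3(5-23)K14Ac peptide (50 nM) in PBS pH 7.4, 0.01% Tween-20, preformed 30 min, then compound 30 min at room temperature; top concentration 110uM. AlphaScreen streptavidin donor/nickel chelate acceptor beads (10 ug/mL final), 20 min dark, signal read.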
HP1b chromo inh = HTS for Inhibitors of HP1-beta Chromodomain Interactions with Methylated Histone Tails; AID 540317, 2011; Chromobox protein homolog 1 (Homo sapiens), P83916; AlphaScreen HP1-beta / biotin-H3K9me3 peptide binding; Potency, µM (series often up to 114 µM), for the others: at the top dose activity change, negative = inhibition, usual class: inhibitors; 0.56% of 390,000 active; also: potency is read from the fitted curve at half-maximal effect; nearly all actives have a fitted effect of over 70% in size
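HP1-beta protein (50 nM final) preincubated 30 min at room temperature with biotinylated H3(1-18)K9me3 peptide (50 nM) in PBS pH 7.4, 0.01% Tween-20, then compound added for 30 min. AlphaScreen streptavidin donor/nickel chelate acceptor beads (10 ug/mL final), 30 min dark, luminescence read.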
JMJD2A Tudor inh = qHTS Assay for Inhibitors of JMJD2A-Tudor Domain. Lysine-specific demethylase 4A (Homo sapiens), O75164. AlphaScreen JMJD2A-Tudor / H3K4me3 peptide binding. Potency, µM (doses to about 114 µM), for inactives: at the top dose activity change, negative = inhibition, most hits filed as inhibitors. 4.4% of 390,000 active; also: potency is read from the fitted curve at half-maximal effect; % is scaled to controls: 0 for no effect and ±100 for the full control effect; nearly all actives have a fitted effect of over 50% in size
Target sequence (O75164 whole entry, looked up, the tested form may be a part): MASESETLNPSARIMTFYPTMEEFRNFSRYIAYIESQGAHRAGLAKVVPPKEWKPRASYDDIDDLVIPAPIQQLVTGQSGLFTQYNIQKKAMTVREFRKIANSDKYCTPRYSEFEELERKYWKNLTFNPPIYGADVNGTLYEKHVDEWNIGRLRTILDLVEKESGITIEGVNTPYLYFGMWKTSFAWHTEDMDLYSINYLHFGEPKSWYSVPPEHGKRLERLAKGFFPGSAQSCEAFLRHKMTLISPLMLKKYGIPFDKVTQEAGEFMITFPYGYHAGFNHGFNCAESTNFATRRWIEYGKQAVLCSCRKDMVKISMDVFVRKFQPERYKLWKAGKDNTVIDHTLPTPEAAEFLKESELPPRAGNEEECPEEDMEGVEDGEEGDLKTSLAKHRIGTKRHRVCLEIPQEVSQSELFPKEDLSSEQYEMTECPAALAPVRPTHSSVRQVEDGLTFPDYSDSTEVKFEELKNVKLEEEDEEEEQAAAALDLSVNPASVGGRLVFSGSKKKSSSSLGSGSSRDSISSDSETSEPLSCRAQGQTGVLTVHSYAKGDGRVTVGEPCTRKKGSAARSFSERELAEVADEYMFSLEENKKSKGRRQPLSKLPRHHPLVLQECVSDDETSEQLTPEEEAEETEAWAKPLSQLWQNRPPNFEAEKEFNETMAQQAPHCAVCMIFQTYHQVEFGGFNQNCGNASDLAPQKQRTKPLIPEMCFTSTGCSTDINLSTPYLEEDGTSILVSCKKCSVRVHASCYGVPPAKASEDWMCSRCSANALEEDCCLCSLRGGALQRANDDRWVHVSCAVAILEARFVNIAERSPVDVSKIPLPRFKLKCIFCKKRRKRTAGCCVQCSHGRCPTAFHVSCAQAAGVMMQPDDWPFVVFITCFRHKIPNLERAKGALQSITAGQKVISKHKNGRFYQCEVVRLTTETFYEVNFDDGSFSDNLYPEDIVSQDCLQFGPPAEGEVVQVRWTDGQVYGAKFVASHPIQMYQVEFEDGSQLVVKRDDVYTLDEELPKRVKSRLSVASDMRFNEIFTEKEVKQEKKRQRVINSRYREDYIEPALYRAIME
Six1-Eya2 inh = qHTS Assay for Inhibitors of the Six1/Eya2 Interaction; Homeobox protein SIX1 (Homo sapiens) + Protein phosphatase EYA2 (Homo sapiens), …; AlphaScreen GST-Six1/His-Eya2 binding, biochemical; hits give low values; 0.56% of 360,000 active; activity change, % (test concentration not listed); in the data active = activity change below about -65%; inconclusive = mostly about -30% to -63%; also: % is scaled to controls: 0 for no effect and ±100 for the full control effect
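AlphaScreen with GST-Six1 and His-Eya2 (5X mix: 250 nM and 500 nM), glutathione donor and nickel acceptor beads; buffer 50 mM Tris pH 8.0, 300 mM NaCl, 1 mM TCEP; 1 h at 37 C in the dark.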
Numbers without * were called inactive; u = inconclusive; x = not tested or not shown; [ ] = remark or other dose. Most compounds without a hit are left out; they make up all but 10% or so of the library. Unless noted, calls follow the shape of the dose curve; as a rule, active = well fitted inhibition curve with a large enough effect; inconclusive = small, poorly fitted or top-dose-only effect; inactive = no such curve, though single readings can be large or run the other way.

SMILES	CtBP-E1A blk	G9a inh	BAZ2B inh	HP1b chromo inh	JMJD2A Tudor inh	Six1-Eya2 inh
CC1=C(c2ccc(Cl)cc2)S(=O)(=O)N=C1N1CCN(c2cccc(C)c2)C(C)C1 (stereo not drawn)	x	-53.4%[59 µM]	-7.3%	23.9%	-20.9%	x
COc1cc(/C=C2\C(=O)N(c3ccc(NC(C)=O)cc3)N=C2c2ccccc2)ccc1O	-0.7	44.7µM*	35.5µM*	u	39.8µM*	1.6
CN(C)CCN(C(=O)c1ccc(N2C(=O)CCC2=O)cc1)c1nc2cc3c(cc2s1)OCCO3	x	31.6µM*	u	x	x	x
c1coc(CNc2nc[n+]3c4c2ncn4CC3)c1	x	x	x	23.9%	-12.9%	x
COc1ccc(NC2=CC(=O)CC(c3ccc(C)cc3)C2)c(OC)c1 (stereo not drawn)	-2.7	x	x	-15.9%	79.4µM*	-2.6
NC(=O)c1c(NC(=S)Nc2ccc(F)cc2)sc2c1CCCC2	-1.8	22.4µM*	-21.4%	-4.9%	-3.8%	-1.4
COC(=O)[C@]1(Cc2ccccc2)N[C@H](CN(C)C(=O)c2ccc(F)cc2)[C@@H]2C(=O)N(Cc3ccccc3)C(=O)[C@@H]21	-2.0	x	x	60.9%	-17.3%	1.8
CCN(CC)CCNC(=S)Nc1ccc2nc(N3CCCC3)cc(C)c2c1	-7.0	44.7µM*	x	34.3%	-1.4%	-2.6
CC(=O)OCC(NC(=O)C(CCCCNC(=O)OCc1ccccc1)NC(=O)OC(C)(C)C)C1OC(n2ccc(=O)[nH]c2=O)C(OC(C)=O)C1OC(C)=O (stereo not drawn)	x	x	x	27.3%	-14.5%	x
COc1cc(/C=C/C(=O)O)cc(OC)c1O	1.0	x	x	20.6%	-5.0%	0.1
CCC(C)(C)n1nnnc1C(c1cc2ccc(OC)cc2[nH]c1=O)N1CCc2ccccc21 (stereo not drawn)	-25.2	12.6µM*	u	-21.8%	u	-17.8
Cc1ccc(NC(=S)NNC(=O)c2cccc([N+](=O)[O-])c2)cc1Cl	x	12.6µM*	u	-15.4%	u	-5.9
CCOc1ccc(NC(=O)NCCCn2c(C)nc3cc(C)c(C)cc32)cc1	-8.5	10.1%	2.8%	5.4%	-25.0%	-3.6
O=C1CC(c2ccco2)CC2=C1C(c1ccncc1)n1nc(C(F)(F)F)nc1N2 (stereo not drawn)	x	x	x	32.6%	-13.7%	x
COc1ccc(CCn2c(=S)[nH]c3cc(C(=O)N4CCOCC4)ccc3c2=O)cc1OC	2.2	8.91µM*	-26.3%	15.7%	-22.0%	-5.3
Cc1cccc(C(=O)NCC(c2ccco2)N2CCc3ccccc32)c1 (stereo not drawn)	-14.0	-5.1%[2.33 µM]	u	-13.7%	u	-23.4
CS(=O)(=O)NCC(c1ccco1)N1CCN(c2ccccc2)CC1 (stereo not drawn)	x	2.9%[59 µM]	-6.8%	1.8%	-18.2%	x
O=C(CCS(=O)(=O)c1ccc(Cl)cc1)Nc1nccs1	5.4	-5.0%	7.7%	25.3%	-12.4%	-0.9
O=C(CCCN1C(=O)/C(=C\c2cccs2)SC1=S)Nc1cccc(C(=O)O)c1	-15.5	u	-35.5%	-1.3%	u	-14.4
CN1CCN(C(=S)c2ccc(Br)cc2)CC1	4.8	20µM*	-9.7%	-20.6%	-24.5%	-0.3
COc1cccc(N(CC(=O)N2CCC(C)CC2)S(=O)(=O)c2ccc(C)cc2)c1	x	-19.7%[59 µM]	-1.2%	8.4%	-24.2%	x
COC(=O)[C@]12CCCCC=C1N(Cc1cccc3ccccc13)C(=O)[C@H](CC(=O)N1CCN(C(=O)C3CC3)CC1)C2	-0.8	x	x	x	x	-8.3
COc1ccc(CCNC(=O)c2cc([C@@H](NC(=O)OC(C)(C)C)C(C)C)sc2N)cc1OC	-4.4	x	x	x	x	-15.0
O=P(O)(O)OP(=O)(O)OP(=O)(O)O	x	22.7%[59 µM]	x	x	x	x
COc1ccc(CC(=O)Nc2nnc(-c3cccc([N+](=O)[O-])c3)s2)cc1	3.4	u	6.0%	27.4%	-7.6%	2.8
SMILES	CtBP-E1A blk	G9a inh	BAZ2B inh	HP1b chromo inh	JMJD2A Tudor inh	Six1-Eya2 inh
CCOc1cc(C(C(=O)NCC2CCCO2)N(C(=O)Cn2nnc3ccccc32)c2ccc(OC)c(OC)c2)ccc1O (stereo not drawn)	-7.8	44.7µM*	-0.8%	21.3%	13.4%	-4.9
CSc1nsc(/C=C/Nc2ccc(O)cc2C)c1C#N	x	7.94µM*	39.8µM*	-34.2%	50.1µM*	-3.5
CCOC(=O)C(=O)NNc1ccc(Cl)cc1	-0.6	u	-1.9%	31.7%	3.0%	-0.2
Cn1cccc1C(=O)OCC(=O)N1CCc2ccccc2C1	0.0	x	x	x	x	13.1
O=C(C1=C(O)C(=O)N(CCN2CCOCC2)C1c1cccnc1)c1cc2ccccc2o1 (stereo not drawn)	2.8	28.2µM*	u	33.0%	u	-2.2
CC[N+]1(C)CCC(O)(c2ccc(OC)cc2)C(C(=O)c2ccc(OC)cc2)C1 (stereo not drawn)	14.0	x	x	-4.8%	89.1µM*	1.1
COc1ccc(-n2nc3c(N4CCCC(C(=O)NCc5ccccc5C)C4)nnc(C)c3c2C)cc1 (stereo not drawn)	x	u	50.1µM*	32.8%	-25.5%	x
Cc1[nH]c2ccc(F)cc2c1CCN(Cc1cccnc1)C(=S)Nc1ccccc1	x	56.2µM*	x	-1.5%	u	-0.5
CCOC(=O)CSc1nnc2c3ccccc3n(CC)c2n1	-3.3	-5.8%	2.6%	16.4%	-12.9%	0.9
Brc1ccc(N/N=C(/N=Nc2nn[nH]n2)c2ccccc2)cc1	x	11.2µM*	11.2µM*	12.6µM*	12.6µM*	u
COc1cc2cc(NC(C)=O)cc(NCc3ccccc3)c2cc1OC	-15.3	u	44.7µM*	-2.0%	u	-11.6
COc1ccc(NC(=O)C/C(C)=N/NC(=O)C(=O)NC2CCCCC2)c(OC)c1	-4.3	15.8µM*	-14.5%	39.5%	-5.4%	-4.1
Cc1ccc(Cl)c(OCC(=O)NCC(c2cccs2)N2CCOCC2)c1 (stereo not drawn)	5.9	17.2%[2.33 µM]	4.4%	66.8%	-19.9%	9.5
COc1cc(NC(=O)CCc2nnc3ccc(N4CCCCC4)nn23)cc(OC)c1OC	7.0	4.1%	-28.5%	0.6%	-17.6%	0.6
CCc1ccc(C(=O)c2cn(CC(=O)Nc3ccc(F)c(F)c3)c3cc(OC)c(OC)cc3c2=O)cc1	x	-6.6%[59 µM]	79.4µM*	12.2%	-22.8%	x
COc1cc(/C=N/Nc2nn3cnnc3c3ccccc23)ccc1O	-89.5*	79.4µM*	u	25.0%	-25.6%	-88.7*
